In the supplement of paper PMC10646978:
± gives the standard deviation.

How the values were obtained:
Details in all cases: modulator concentration 10 µM
[1] = tested on: RAW-Dual (murine macrophage reporter line); experiment: NF-kB reporter (SEAP) activity fold change vs agonist alone; higher = enhanced NF-kB activity
Outline: (§1)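 Compound reached 10 μM final in each well by pin transfer, onto RAW-Dual murine macrophage reporter cells seeded at 50 000 per well in 384-well plates. After 1 hour at 37 °C, the cells were stimulated overnight with a PRR agonist. SEAP in the supernatant was read with QUANTI-Blue at 620 nm absorbance for NF-κB, and Lucia luciferase was read with QUANTI-Luc luminescence for IRF. Each signal was turned into fold change against the mean agonist-only control on the same plate, and two replicate plates were averaged with propagated errors.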

[2] = tested on: RAW-Dual (murine macrophage reporter line); experiment: IRF reporter (Lucia luciferase) activity fold change vs agonist alone; higher = enhanced IRF activity
Outline: as §1

[3] = tested on: RAW-Dual (murine macrophage reporter line); experiment: viability score (confluency relative to resting cells, overnight) (fraction); higher = more viable, active = viable (0.7 or more)
Outline: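 A compound met the cutoff when both of two confluency masks exceeded 70% of resting cells. Those masks were made with IncuCyte software from IncuCyte images of RAW-Dual macrophages treated overnight at 10 μM final. This is the basis of the viability score, which is confluency relative to resting cells.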

[4] = agonist: CpG ODN 1826 0.5 ug/mL

O=c1n(CCNS(=O)(=O)Cc2ccccc2)nc(C2CC2)n1-c1ccccc1
NF-kB reporter [1, 4]: 1.03 ± 0.052 | NF-kB reporter ([1]; agonist: LPS 0.1 ug/mL): 1.08 ± 0.09 | NF-kB reporter ([1]; agonist: MPLA […]): 1.1 ± 0.074 | IRF reporter ([2]; agonist: 3'3'-cGAMP 10 ug/mL): 1.03 ± 0.063 | IRF reporter ([2]; agonist: LPS 0.1 ug/mL): 1.26 ± 0.08 | IRF reporter ([2]; agonist: MPLA […]): 1.22 ± 0.1 | viability score [3]: 1.01 (active)

C[C@@H]1CCN(C(=O)CC#N)C[C@@H]1N(C)c1ncnc2[nH]ccc12
NF-kB reporter [1, 4]: 1.14 ± 0.15 | NF-kB reporter ([1]; agonist: LPS 0.1 ug/mL): 0.694 ± 0.24 | NF-kB reporter ([1]; agonist: MPLA […]): 0.824 ± 0.064 | IRF reporter ([2]; agonist: 3'3'-cGAMP 10 ug/mL): 0.337 ± 0.022 | IRF reporter ([2]; agonist: LPS 0.1 ug/mL): 0.473 ± 0.098 | IRF reporter ([2]; agonist: MPLA […]): 0.654 ± 0.082 | viability score [3]: 0.992 (active)

Nc1ncn(C2O[C@H](CO)[C@@H](O)[C@H]2O)c(=O)n1 (stereo partly drawn) [Prestw-866]
NF-kB reporter [1, 4]: 2.01 ± 0.35 | NF-kB reporter ([1]; agonist: LPS 0.1 ug/mL): 1.24 ± 0.18 | NF-kB reporter ([1]; agonist: MPLA […]): 4.32 ± 0.33 | IRF reporter ([2]; agonist: 3'3'-cGAMP 10 ug/mL): 0.508 ± 0.033 | IRF reporter ([2]; agonist: LPS 0.1 ug/mL): 0.622 ± 0.14 | IRF reporter ([2]; agonist: MPLA […]): 0.747 ± 0.1 | viability score [3]: 0.806 (active)

Nc1ccn(C2OC(CO)C(O)C2O)c(=O)n1 (stereo not drawn)
NF-kB reporter [1, 4]: 1 ± 0.082 | NF-kB reporter ([1]; agonist: LPS 0.1 ug/mL): 0.875 ± 0.092 | NF-kB reporter ([1]; agonist: MPLA […]): 1.49 ± 0.44 | IRF reporter ([2]; agonist: 3'3'-cGAMP 10 ug/mL): 0.96 ± 0.052 | IRF reporter ([2]; agonist: LPS 0.1 ug/mL): 1.25 ± 0.2 | IRF reporter ([2]; agonist: MPLA […]): 1.26 ± 0.27 | viability score [3]: 1.03 (active)

COc1ccc(CCNC(=O)NCc2nn(C3CCCC3)c3c2CCCC3)cc1
NF-kB reporter [1, 4]: 0.854 ± 0.037 | NF-kB reporter ([1]; agonist: LPS 0.1 ug/mL): 1.04 ± 0.12 | NF-kB reporter ([1]; agonist: MPLA […]): 1.12 ± 0.08 | IRF reporter ([2]; agonist: 3'3'-cGAMP 10 ug/mL): 0.726 ± 0.057 | IRF reporter ([2]; agonist: LPS 0.1 ug/mL): 1.13 ± 0.18 | IRF reporter ([2]; agonist: MPLA […]): 1.15 ± 0.27 | viability score [3]: 0.983 (active)

Cn1c(=O)cc(N2CCC[C@@H](N)C2)n(Cc2ccccc2C#N)c1=O
NF-kB reporter [1, 4]: 1.19 ± 0.25 | NF-kB reporter ([1]; agonist: LPS 0.1 ug/mL): 1.25 ± 0.28 | NF-kB reporter ([1]; agonist: MPLA […]): 2.23 ± 1.3 | IRF reporter ([2]; agonist: 3'3'-cGAMP 10 ug/mL): 0.958 ± 0.031 | IRF reporter ([2]; agonist: LPS 0.1 ug/mL): 1.3 ± 0.35 | IRF reporter ([2]; agonist: MPLA […]): 1.33 ± 0.26 | viability score [3]: 0.99 (active)

O=C(NCCCn1ccc2cccnc21)c1ccccc1C(F)(F)F
NF-kB reporter [1, 4]: 0.946 ± 0.091 | NF-kB reporter ([1]; agonist: LPS 0.1 ug/mL): 1.1 ± 0.092 | NF-kB reporter ([1]; agonist: MPLA […]): 1.03 ± 0.18 | IRF reporter ([2]; agonist: 3'3'-cGAMP 10 ug/mL): 1.06 ± 0.056 | IRF reporter ([2]; agonist: LPS 0.1 ug/mL): 1.16 ± 0.1 | IRF reporter ([2]; agonist: MPLA […]): 1.45 ± 0.15 | viability score [3]: 0.978 (active)

CN1CCN(c2nc(C3=C(c4c[nH]c5ccccc45)C(=O)NC3=O)c3ccccc3n2)CC1
NF-kB reporter [1, 4]: 0.748 ± 0.034 | NF-kB reporter ([1]; agonist: LPS 0.1 ug/mL): 0.961 ± 0.081 | NF-kB reporter ([1]; agonist: MPLA […]): 1.21 ± 0.071 | IRF reporter ([2]; agonist: 3'3'-cGAMP 10 ug/mL): 0.798 ± 0.041 | IRF reporter ([2]; agonist: LPS 0.1 ug/mL): 1.14 ± 0.24 | IRF reporter ([2]; agonist: MPLA […]): 1.17 ± 0.32 | viability score [3]: 0.988 (active)

COc1ccc(S(=O)(=O)NCc2ccnc(-c3ccncc3)c2)cc1Cl
NF-kB reporter [1, 4]: 0.831 ± 0.098 | NF-kB reporter ([1]; agonist: LPS 0.1 ug/mL): 1.06 ± 0.1 | NF-kB reporter ([1]; agonist: MPLA […]): 0.964 ± 0.16 | IRF reporter ([2]; agonist: 3'3'-cGAMP 10 ug/mL): 0.388 ± 0.02 | IRF reporter ([2]; agonist: LPS 0.1 ug/mL): 0.969 ± 0.07 | IRF reporter ([2]; agonist: MPLA […]): 1.11 ± 0.11 | viability score [3]: 0.999 (active)

CS(=O)(=O)N1CCN(Cc2cc3nc(-c4cccc5[nH]ncc45)nc(N4CCOCC4)c3s2)CC1
NF-kB reporter [1, 4]: 0.179 ± 0.029 | NF-kB reporter ([1]; agonist: LPS 0.1 ug/mL): 2.63 ± 0.34 | NF-kB reporter ([1]; agonist: MPLA […]): 2.94 ± 0.17 | IRF reporter ([2]; agonist: 3'3'-cGAMP 10 ug/mL): 0.151 ± 0.0092 | IRF reporter ([2]; agonist: LPS 0.1 ug/mL): 1.4 ± 0.24 | IRF reporter ([2]; agonist: MPLA […]): 1.33 ± 0.17 | viability score [3]: 0.888 (active)

CCCOCCOC(=O)C1=C(C)NC2=C(C(=O)CCC2)C1c1ccc(F)c(F)c1 (stereo not drawn)
NF-kB reporter [1, 4]: 0.971 ± 0.081 | NF-kB reporter ([1]; agonist: LPS 0.1 ug/mL): 1.07 ± 0.1 | NF-kB reporter ([1]; agonist: MPLA […]): 0.851 ± 0.07 | IRF reporter ([2]; agonist: 3'3'-cGAMP 10 ug/mL): 1.09 ± 0.042 | IRF reporter ([2]; agonist: LPS 0.1 ug/mL): 1.41 ± 0.1 | IRF reporter ([2]; agonist: MPLA […]): 1.2 ± 0.12 | viability score [3]: 1.01 (active)

CC1(C)CCCC2=C1CC1C(=O)NC(=O)C1C2 (stereo not drawn)
NF-kB reporter [1, 4]: 0.88 ± 0.079 | NF-kB reporter ([1]; agonist: LPS 0.1 ug/mL): 0.977 ± 0.076 | NF-kB reporter ([1]; agonist: MPLA […]): 0.948 ± 0.14 | IRF reporter ([2]; agonist: 3'3'-cGAMP 10 ug/mL): 0.953 ± 0.085 | IRF reporter ([2]; agonist: LPS 0.1 ug/mL): 1.16 ± 0.2 | IRF reporter ([2]; agonist: MPLA […]): 1.32 ± 0.33 | viability score [3]: 1.03 (active)

COc1cc2c(cc1OC)C1C(=O)c3ccc4c(c3OC1CO2)CCC(C)(C)O4 (stereo not drawn)
NF-kB reporter [1, 4]: 0.91 ± 0.073 | NF-kB reporter ([1]; agonist: LPS 0.1 ug/mL): 1.02 ± 0.075 | NF-kB reporter ([1]; agonist: MPLA […]): 1.67 ± 0.16 | IRF reporter ([2]; agonist: 3'3'-cGAMP 10 ug/mL): 0.824 ± 0.026 | IRF reporter ([2]; agonist: LPS 0.1 ug/mL): 1.52 ± 0.24 | IRF reporter ([2]; agonist: MPLA […]): 1.75 ± 0.36 | viability score [3]: 1.02 (active)

CC1CCN(c2cc(N3CCNCC3)ncn2)CC1
NF-kB reporter [1, 4]: 0.972 ± 0.32 | NF-kB reporter ([1]; agonist: LPS 0.1 ug/mL): 1.08 ± 0.054 | NF-kB reporter ([1]; agonist: MPLA […]): 1.02 ± 0.069 | IRF reporter ([2]; agonist: 3'3'-cGAMP 10 ug/mL): 0.932 ± 0.032 | IRF reporter ([2]; agonist: LPS 0.1 ug/mL): 1.11 ± 0.17 | IRF reporter ([2]; agonist: MPLA […]): 1.26 ± 0.26 | viability score [3]: 0.997 (active)
